# Measured values: the supplement of paper PMC11402862
# Test system: PPARgamma LBD (GAL4 fusion)
# Assay: luciferase reporter transactivation, fold of solvent control; higher = stronger receptor activation
# Conditions: HEK293T, exposure time: 24 h
# Experimental: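 HEK293T cells were transiently transfected with a GAL4-DBD fused to the ligand-binding domain of a human nuclear receptor (PPARα, PPARγ, PPARδ, FXR, LXRα, PXR, RARα or CAR), the GAL4-(UAS)5-TK firefly luciferase reporter and a Renilla luciferase normalisation plasmid. Cells were exposed to compound for 24 h in 0.5% DMSO. Firefly/Renilla luciferase was expressed as fold of the solvent control (=1). Values are the mean of 2-3 biological replicates; receptor agonists were used as positive controls.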
SMILES,luciferase reporter transactivation (concentration: 1 µM),luciferase reporter transactivation (concentration: 5 µM),luciferase reporter transactivation (concentration: 10 µM),luciferase reporter transactivation (concentration: 25 µM),luciferase reporter transactivation (concentration: 50 µM),luciferase reporter transactivation (concentration: 100 µM),luciferase reporter transactivation (concentration: 250 µM),luciferase reporter transactivation (concentration: 500 µM),luciferase reporter transactivation (concentration: 2.5 µM)
O=C(O)C(F)(F)C(F)(F)F [perfluoropropanoic acid],1.14,1.11,1.23,1.18,1.29,1.32,1.27,1.33,–
NS(=O)(=O)C(F)(F)C(F)(F)C(F)(F)C(F)(F)C(F)(F)C(F)(F)C(F)(F)C(F)(F)F [perfluorooctane sulfonamide],0.722,1.08,1.01,–,–,1.18,–,–,1.1
